Source: PubChem (The Scripps Research Institute Molecular Screening Center)
PAD4 inh – blocks human protein arginine deiminase 4; Q9UM07; recombinant PAD4, RCA probe fluorescence polarization; inhibition, % at 6.36 µM; 330,000 tested, 0.41% active; AID 485272;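 active = percent inhibition above a cutoff equal to the mean of all tested compounds plus 3 SD, cut at about 15% in these data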;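 note: 0% = PAD4 with RCA probe and DMSO and 100% = probe without PAD4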
Target sequence (Q9UM07 whole entry, looked up): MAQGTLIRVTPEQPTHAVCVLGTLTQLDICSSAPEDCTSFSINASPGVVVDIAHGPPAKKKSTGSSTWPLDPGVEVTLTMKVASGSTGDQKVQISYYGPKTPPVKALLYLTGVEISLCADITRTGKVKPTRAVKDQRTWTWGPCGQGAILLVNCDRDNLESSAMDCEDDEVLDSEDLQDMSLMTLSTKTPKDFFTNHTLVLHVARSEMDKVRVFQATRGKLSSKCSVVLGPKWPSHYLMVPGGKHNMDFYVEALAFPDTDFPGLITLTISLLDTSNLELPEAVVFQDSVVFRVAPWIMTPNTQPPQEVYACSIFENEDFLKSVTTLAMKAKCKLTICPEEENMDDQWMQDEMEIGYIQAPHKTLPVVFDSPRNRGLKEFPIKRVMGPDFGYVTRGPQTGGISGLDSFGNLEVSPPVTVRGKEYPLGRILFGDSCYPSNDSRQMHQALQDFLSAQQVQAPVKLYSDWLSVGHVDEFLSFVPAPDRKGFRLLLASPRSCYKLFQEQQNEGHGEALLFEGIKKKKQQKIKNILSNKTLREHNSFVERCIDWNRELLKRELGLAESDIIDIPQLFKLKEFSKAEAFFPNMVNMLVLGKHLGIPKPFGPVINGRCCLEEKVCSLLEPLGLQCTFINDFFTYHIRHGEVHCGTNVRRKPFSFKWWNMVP
Fam108B inh – Fam108B inhibition, counter-screen for RBBP9 inhibitors; recombinant Fam108B, FP-Rh probe fluorescence polarization; inhibition, % at 9.51 µM; 300,000 tested, 0.33% active; AID 1947;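 active = inhibition above the screen mean inhibition plus 3 SD, computed separately per campaign, cut at about 18% in these data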;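 note: inhibitors lower polarization as less probe binds the enzyme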
GSTO1 counter – counter-screen for RBBP9 inhibitors: inhibitors of human GSTO1. AID 1974. 300,000 tested, 1.1% active. recombinant GSTO1, activity-based probe fluorescence polarization. P78417. inhibition, % at 5.96 µM;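 active = inhibition above the campaign mean inhibition plus 3 SD, cut at about 35% in these data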;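 note: 0% = GSTO1-1 with DMSO and 100% = wells lacking GSTO1-1 enzyme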
LYPLA1 inh – LYPLA1 (human) inhibition in PME1 counter-screen. recombinant LYPLA1, FP-Rh probe fluorescence polarization. 320,000 tested, 0.16% active. O75608. inhibition, % at 5.9 µM;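 active = inhibition above the mean of all tested compounds plus 3 SD, set per campaign, cut at about 14% in these data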;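 note: inhibitors block serine hydrolase probe labeling of LYPLA1 so polarization falls; 0% = enzyme with DMSO and 100% = wells lacking LYPLA1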
PME-1 primary – blocks human protein phosphatase methylesterase 1. inhibition, % at 5.9 µM. recombinant PME-1, FP-Rh probe fluorescence polarization. 320,000 tested, 0.53% active;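 active = inhibition above the campaign mean of all compounds plus 3 SD, cut at about 26% in these data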;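 note: competitive labeling of PME-1 active site by serine hydrolase directed probe; 0% = PME-1 with DMSO and 100% = wells lacking PME-1 enzyme; inhibitors block probe labeling so polarization falls and inhibition rises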
LYPLA2 counter – blocks human lysophospholipase 2, a PME1 counter-screen; AID 2177; 320,000 tested, 0.38% active; recombinant LYPLA2, FP-Rh probe fluorescence polarization; O95372; inhibition, % at 5.9 µM;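 active = inhibition above the screen-wide mean plus 3 SD, limit set per campaign, cut at about 26% in these data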;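 note: 0% = LYPLA2 with DMSO and 100% = wells lacking LYPLA2 enzyme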
GSTO1 confirm – GSTO1 (human) inhibition, confirmation | shares compounds with GSTO1 counter | recombinant GSTO1, probe fluorescence polarization | inhibition, % at 5.96 µM | 2,400 tested, 54% active | AID 2176;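 active = inhibition above the primary screen's cutoff, its mean inhibition plus 3 SD, cut at about 35% in these data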;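 note: loss of polarization as inhibitors block binding of rhodamine sulfonate ester activity probe; 0% = GSTO1 with DMSO and 100% = wells lacking GSTO1 enzyme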
GSTO1 ABPP inh – blocks recombinant human glutathione S-transferase omega 1; recombinant GSTO1, gel ABPP SE-Rh probe fluorescence; shares compounds with GSTO1 counter; inhibition, % at 1 µM; 130 tested, 30% active;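 active = inhibition of the enzyme GSTO1 above about 75%, limit read from the data; inactive = inhibition below that limit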
* hit, by the source's call; / = no result given; ! = repeats disagree. Compounds with a hit are over-represented: about 1.7% of the library has one in this group of screens.

SMILES	PAD4 inh	Fam108B inh	GSTO1 counter	LYPLA1 inh	PME-1 primary	LYPLA2 counter	GSTO1 confirm	others
COc1ccc(N)cc1-n1c(C)ccc1C	10.3	5.2	44.6*	-1.6	0.3	3.1	5.9
CN(CC(=O)Nc1nc2ccccc2s1)S(=O)(=O)c1ccccc1	-5.4	1.2	8.3	1.1	3.7	0.0	/
Cc1cccc(N(Cc2cc(=O)[nH]c3ccccc23)C(=O)CCl)c1	13.8	-7.4	89.9*	0.6	-3.7	-2.5	90.8*	GSTO1 ABPP inh=76.0*
O=C(Nc1ccc(Cl)cn1)c1cccc2c(Br)cccc12	-6.5	-1.1	-3.6	-3.1	-9.2	-6.1	/
O=C(Nc1ccc(O)cc1)c1cccc(Oc2ccc([N+](=O)[O-])cc2)c1	-3.6	3.5	-7.9	1.4	4.7	17.5	/
O=C(O/N=C\c1ccc(N2CCOCC2)c([N+](=O)[O-])c1)c1ccc(F)cc1	-6.2	1.4	-2.3	4.5	1.5	10.9	/
N#C/C(=C\c1cc(O)c(O)c(O)c1)C(N)=O	9.7	1.7	58.8*	-4.0	-8.3	-8.6	14.7
N#C/C(=C\c1ccc([N+](=O)[O-])o1)c1nc2ccccc2[nH]1	-6.0	4.7	26.0	-1.6	-2.2	2.4	/
COc1ccc(OC)c2sc(N3CCN(C(=O)c4ccc([N+](=O)[O-])s4)CC3)nc12	-2.6	-0.1	54.0*	-3.8	6.4	-0.6	10.2
CCOC(=O)c1c(CN(C)C)n(C)c2c(O)c(N=NC(N)=O)c3ccc(Br)cc3c12	-10.3	7.7	49.3*	2.1	11.5	10.9	28.9
O=S1(=O)CC2NC(=S)N(c3cccc(Br)c3)C2C1 (centres undefined)	0.8	-3.7	-0.6	2.9	-0.2	0.8	/
C#CC(=O)N(c1cc(OC)ccc1OC)C(C(=O)NC1CCCC1)c1cccs1 (centres undefined)	-0.5	-3.7	65.2*	1.5	-4.5	1.4	67.6*
CC(=O)Nc1ccc(Nc2ccc3c4c(cc(=O)n3C)-c3ccccc3C(=O)c24)cc1	2.8	4.9	13.9	3.8	4.0	9.1	/
COc1ccc(/C=C/C(=O)c2cc(Br)ccc2O)cc1OC	-1.1	-3.0	8.0	3.1	0.3	11.4	/
O=C(CCc1nc2ccccc2c(=O)[nH]1)N1CCN(C/C=C/c2ccccc2)CC1	-2.6	1.8	-12.1	-0.6	2.4	15.2	/
COc1ccccc1-c1nnc(NC(=O)C(C)SC2=NCCS2)s1 (centres undefined)	11.2	-0.8	48.2*	-6.5	-5.6	-11.1	61.8*
Cc1nn(CCC#N)c(NC(=O)c2ccc(Cl)cc2)c1P(=O)(Nc1ccc([N+](=O)[O-])cc1)N1CCOCC1 (centres undefined)	-2.7	-3.5	-2.4	1.5	2.8	0.9	/
CC(=O)c1ccc(N2CCN(c3ccc(C(N)=O)cc3[N+](=O)[O-])CC2)cc1	1.3	-0.6	5.3	10.1	7.3	23.0	/
CCOC(=O)NC1(NCC(C)C)Oc2ccccc2O1	0.7	-3.8	47.9*	4.4	7.5	6.1	2.5
Cc1ccccc1NCC(=O)N=Nc1c(O)[nH]c2ccc([N+](=O)[O-])cc12	-3.1	7.3	45.2*	-6.2	17.4	-1.7	50.0*
O=C(CCC(=O)N1CCc2ccccc2C1)NCCc1ccc(Cl)cc1	4.2	-1.4	14.4	-3.5	-3.0	-6.8	/
CCNC(=O)N1C(CC(=O)OCC)C(=O)NC2CCCCC21 (centres undefined)	0.3	0.7	-6.8	3.5	-2.3	0.0	/
CCCCCC(=O)N=Nc1c(O)[nH]c2ccc([N+](=O)[O-])cc12	3.9	-0.7	8.9	-2.1	5.9	2.4	/
CCOC(=O)C1(Cc2ccccc2C)CCCN(C(=O)c2cc(CC)nn2C)C1 (centres undefined)	-2.5	3.5	2.4	2.3	0.8	5.8	/
O=C(Cn1c(C(F)(F)F)nc2ccccc21)N=Nc1c(O)[nH]c2ccc(Br)cc12	-0.7	-3.0	5.4	0.3	0.6	2.1	/
SMILES	PAD4 inh	Fam108B inh	GSTO1 counter	LYPLA1 inh	PME-1 primary	LYPLA2 counter	GSTO1 confirm	others
CCN(CC)C(=O)c1ccc(N)cc1	0.8	6.4	42.9*	1.3	-4.6	-2.1	5.5
O=C(N/N=C/c1cc(Br)c(Br)o1)c1cccnc1	4.0	4.7	44.4*	-2.2	-3.8	4.7	15.3
Cc1c(C(=O)N(C)c2ccc(Cl)cc2)cnn1-c1ccccc1	0.4	5.7	-2.4	-0.3	3.1	-1.7	/
CCNC(=O)COC(=O)c1cc(-c2ccco2)nc2ccccc12	3.1	11.1	41.2*	-0.4	1.5	0.9	8.3
COc1ccc2nc(Nc3sc4c(c3C(N)=O)CCCC4)sc2c1	-56.6	3.6	42.0*	-6.5	24.2	-4.5	24.7
O=C(Oc1ccc(-n2cnnn2)cc1)c1ccco1	-3.1	-0.4	11.8	-4.2	-4.5	-2.0	/
CCOc1cc(C)ccc1OCc1nnc(SCC(=O)c2cccc([N+](=O)[O-])c2)n1C	-2.2	-4.8	7.9	-3.5	11.5	3.2	/
CC(=O)Oc1c(Cl)c(N2CCOCC2)c(OC(C)=O)c2ccccc12	-4.8	0.6	43.8*	-2.5	6.4	5.5	8.6
COc1ccc(OC)c2c1C(=O)C(Cl)=C(Cl)C2=O	-7.4	-1.3	57.5*	2.6	2.5	6.5	7.8
Cc1ccc(C(=O)OCN2C(=O)c3ccccc3C2=O)o1	-6.0	0.3	24.2	-0.3	-5.6	0.6	/
COC(=O)CCC(=O)OC1(C)C(=O)C=C2C=C(C3CC3)N(Cc3ccco3)C=C2C1=O (centres undefined)	-2.7	-2.1	37.9*	3.7	4.6	5.6	17.4
C/C(=C\C(=O)c1ccccc1)Nc1ccc(O)cc1	50.5*	3.7	77.8*	10.2	13.2	25.1	8.2
COc1cc(OC)cc(-c2nc(-c3ccccc3OC)no2)c1	3.1	-3.0	52.5*	-0.1	-3.3	4.1	6.1
O=C(Nc1ccccc1)NN(C(=O)CCl)c1ccccc1	-1.8	-2.0	82.4*	-2.1	-3.3	-2.4	87.7*
CN(C)c1cccc2c1c(NS(=O)(=O)c1cn(C)cn1)nn2C	-2.4	0.6	53.9*	-4.5	0.7	-6.7	5.0
Cc1cc(C(=O)COC(=O)c2ccc(Cl)c(S(N)(=O)=O)c2)c(C)n1CC1CCCO1 (centres undefined)	-3.2	2.3	7.0	3.2	2.1	3.8	/
CCN(CC)c1ccc(/C=C2\C(=O)N(c3nnc(C)c(=O)[nH]3)N=C2C)cc1	2.0	2.9	40.5*	-0.5	-6.6	0.1	13.5
CC1=CC(=O)c2ccccc2C1=O	-7.5	5.8	39.0*!	-3.8	-9.7	-2.4	50.0*
O=c1oc2cc(O)ccc2c2oc3cc(O)ccc3c12	-4.7	9.3	39.0*	-3.9	26.1	-4.7	49.0*
O=C(CCl)N1N=C(c2ccco2)CC1c1ccco1 (centres undefined)	-0.5	-2.3	89.6*	4.1	0.9	8.8	97.0*
